Bioassay records from PubChem.
This is a sample that favours compounds with a hit; in the whole collection about 1.5% have one here.
Bcl-xL primary = inhibitors of human Bcl-xL, primary screen, biochemical, fluorescence polarization, HTS; Bcl-2-like protein 1 (Homo sapiens), Q07817; GST-Bcl-xL / FITC-Bim BH3 peptide fluorescence polarization; inhibition, % at 10.9 µM; 320,000 tested, 0.7% active; AID 2129, 2009;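 active = inhibition above the mean of all tested compounds plus 3 SD, cutoff set per campaign, cut at about 30% in these data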;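 also: 0% = DMSO wells and 100% = unlabeled Bim-BH3 peptide competitor; inhibitors lower millipolarization by displacing the labeled peptide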
MCL1 BIM primary = inhibitors of MCL1 binding to BIM-BH3, primary screen, biochemical, fluorescence polarization | Induced myeloid leukemia cell differentiation protein Mcl-1 (Homo sapiens), Q07820 | GST-MCL1 / FITC-Bim-BH3 fluorescence polarization | inhibition, % at 10.9 µM | 320,000 tested, 0.68% active;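 active = inhibition above the mean inhibition of all tested compounds plus 3 SD, set per campaign, cut at about 40% in these data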;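 also: 0% = DMSO wells and 100% = unlabeled Bim-BH3 peptide control; higher means more loss of mP so more displacement of Bim peptide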
eLon inh = inhibitors of E. coli Lon protease, primary screen, biochemical, fluorescence polarization. P0A9M0. purified E. coli Lon protease. inhibition, % at 7.94 µM. 360,000 tested, 0.42% active. AID 602123, 2011; in the data active = inhibition above about 13%, passing the limit was not always enough;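 also: 0% = enzyme with probe and DMSO and 100% = no enzyme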
MEX-5 binding = MEX-5 zinc finger RNA-binding disruptors – biochemical, C. elegans, fluorescence polarization, MLPCN library, primary screen; activity score (negative = inhibition of binding), % at 10 µM; AID 1832, 2009; 300,000 tested, 0.38% active; Zinc finger protein mex-5 (Caenorhabditis elegans), Q9XUB2; MEX-5/FITC-TCR2 RNA binding; active compounds read low;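 active = inhibition past about -25% in most replicates, and total fluorescence under double the plate's negative control median, limit read from the data; inconclusive = replicates evenly split on the limit, or fluorescence at least double controls; inactive = too little inhibition in most replicates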;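 also: 0% = DMSO and -100% = 5 µM competing unlabeled TCR2 RNA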
EBV gp42 block = Epstein-Barr virus gp42 inhibitors, primary screen, biochemical, uHTS, fluorescence polarization. inhibition, % (tested at 21.74 µM). 220,000 tested, 0.42% active. Glycoprotein 42 (Epstein-Barr virus (strain AG876)), Q1HVG2. AID 1085, 2008. Fluorescence polarization binding assay, mP read-out; in the data active = inhibition above about 50%
GLD-1 TGE inh = GLD-1/TGE RNA complex disruptors, primary screen, biochemical, fluorescence polarization; Female germline-specific tumor suppressor gld-1 (Caenorhabditis elegans), Q17339; purified GLD-1 + fluorescein TGE RNA; inhibition, % at 5.96 µM; 320,000 tested, 0.44% active;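 active = percent inhibition above a per-plate cutoff, the plate mean of test compounds plus 3 SD, cut at about 30% in these data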;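 also: 0% = DMSO wells with GLD-1 and probe and 100% = wells lacking GLD-1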
Target sequence (Q17339 whole entry, looked up): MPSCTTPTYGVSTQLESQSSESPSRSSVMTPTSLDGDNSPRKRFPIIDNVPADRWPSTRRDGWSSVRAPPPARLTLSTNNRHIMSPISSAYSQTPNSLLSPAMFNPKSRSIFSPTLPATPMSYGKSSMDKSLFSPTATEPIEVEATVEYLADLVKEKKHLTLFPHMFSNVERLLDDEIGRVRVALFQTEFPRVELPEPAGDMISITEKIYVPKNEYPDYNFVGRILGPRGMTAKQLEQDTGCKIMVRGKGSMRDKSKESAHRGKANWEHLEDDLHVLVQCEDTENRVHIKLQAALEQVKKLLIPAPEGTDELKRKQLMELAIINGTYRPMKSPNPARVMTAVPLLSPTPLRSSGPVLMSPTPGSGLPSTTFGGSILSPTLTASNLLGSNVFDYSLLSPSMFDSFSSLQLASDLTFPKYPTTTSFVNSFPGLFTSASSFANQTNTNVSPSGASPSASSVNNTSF
* hit, by the source's call; ? = inconclusive; · = no result given.

SMILES	Bcl-xL primary	MCL1 BIM primary	eLon inh	MEX-5 binding	EBV gp42 block	GLD-1 TGE inh
CC1(c2ccc3noc(-c4ccccc4)c3c2)OCCO1	3	-3	-2	-1	-19	-5
CCN1C(=O)/C(=C\c2ccc(-c3ccc([N+](=O)[O-])cc3OC)o2)SC1=Nc1cccc(C(=O)O)c1	·	·	-3	-7	81*	·
CCOC(=O)c1cc(NC(=O)c2ccccc2)c(=O)oc1-c1ccccc1	0	5	3	1	-21	-3
CCN1CCc2c(sc(NC(=O)c3ccc4ccccc4c3)c2C(N)=O)C1	-33	-53	-160	-46*	·	-82
COC(=O)C1(CCSC)NC(c2ccccc2F)C2C(=O)N(c3ccc4c(c3)OCCO4)C(=O)C21 (stereo not given)	-2	-10	-12	0	-9	6
CC1=C(C(=O)Nc2ccccc2)C(c2ccco2)n2ncnc2N1 (stereo not given)	1	4	-2	1	-12	7
Cc1ncc([N+](=O)[O-])n1Cc1cccc2ccccc12	5	-2	2	-2	66*	3
CCC(C)Oc1ccc(C(=O)Nc2ccc(CN3CCOCC3)cc2)cc1 (stereo not given)	·	·	8	0	·	·
COc1ccccc1NS(=O)(=O)c1cccc(C(=O)N/N=C2\CC(=O)CC(C)(C)C2)c1	9	7	21	-3	9	59*
CN(C)c1ccc(/C=C/C(=O)c2cc(Cl)ccc2O)cc1	25	11	-36	2	65*	5
CCN1C(=O)/C(=C/C2=Cc3ccccc3OC2C)SC1=S (stereo not given)	-29	-50	-66	-1	52*	-24
CCCn1c(/C=C/c2ccccc2)nc2ccccc21	2	0	2	-3	-7	-4
COCCCNC(=O)c1ccccc1Oc1ccccc1	12	-5	-4	-1	-14	0
CCCOc1ccc(C(=O)N2CCN(Cc3ccc4c(c3)OCO4)CC2)cc1	3	6	-4	0	·	12
COc1ccc(-c2cc3c(=O)n(CC(=O)Nc4ccc(C(C)=O)cc4)ncn3n2)cc1	73*	-4	7	-3	·	7
COc1cc2c(cc1OC)C(c1ccc(-c3ccc(Cl)cc3Cl)o1)=NCC2	1	2	-5	-36*	1	5
O=C(N/N=C/C=C/c1ccccc1)c1ccccn1	1	-2	-2	1	-7	-1
CC(=O)Nc1ccc(N=Cc2c(O)c(C(=O)Nc3ccccc3)cc3ccccc23)cc1	-2	-79	·	-14	136*	-74
OCCCc1nc2n(n1)C(c1ccccc1Cl)C=C(c1cccs1)N2 (stereo not given)	37*	42*	-52	-15	25	30
Nc1ccc(N(CCO)CCO)cc1	42*	43*	9	-28*	-6	22
CCOc1ccc2[nH]c3ncccc3c(=O)c2c1	42*	52*	26	-13	·	26
O=Cc1sc([O-])nc1-[n+]1ccc2ccccc2c1	47*	41*	·	-6	13	22
Cc1ccccc1OCc1nnc(SCC(=O)NCc2ccco2)n1C	1	4	1	0	5	5
Cc1ccc(-n2c(N)c(C(=O)Nc3c(C)n(C)n(-c4ccccc4)c3=O)c3nc4ccccc4nc32)cc1C	57*	61*	·	0	33	20
O=C1CC(/C=C/c2ccc([N+](=O)[O-])cc2)=Nc2ccccc2N1	0	2	4	·	0	-1
SMILES	Bcl-xL primary	MCL1 BIM primary	eLon inh	MEX-5 binding	EBV gp42 block	GLD-1 TGE inh
Cc1occc1-c1nnc(SCC(=O)c2ccc(Cl)cc2)n1C	1	-4	-6	-2	-6	3
O=C(CN1CCSC1=O)N1CCN(S(=O)(=O)c2ccc(Cl)cc2)CC1	3	4	-2	·	·	3
O=C(O)c1ccc(N=Nc2c(O)[nH]c3ccc(Br)cc23)cc1	1	-6	-2	-8	·	-3
CC1CC(C)CN(CCCNC(=O)c2ccc(CNS(=O)(=O)c3ccc(F)cc3)cc2)C1 (stereo not given)	5	9	-1	-3	·	7
OCC1(Cc2ccc(Cl)cc2)CCN(Cc2ccc(F)c(F)c2)CC1	6	8	-9	2	-17	7
COc1cc(C2Nc3cccc4cccc(c34)N2)ccc1OC(C)=O	39*	45*	-6	-1	-9	10
CCOC(=O)Cn1c2ccc(OC)cc2c2nc3ccccc3nc21	1	8	-8	-102*	64*	4
O=C(NNC(=O)c1ccc(Br)o1)c1ccc(NS(=O)(=O)c2cccs2)cc1	·	·	-9	·	·	·
COC(=O)CCC(=O)OC1(C)C(=O)C2=CN(CC(C)C)C(c3ccc(OC)cc3)=CC2=C(Br)C1=O (stereo not given)	43*	46*	·	-17	24	15
Cc1ccc(/C=N/Nc2ncnc3nc[nH]c23)cc1	3	2	-4	-26*	0	4
COc1c(CC=C(C)C)cc(C2CC(=O)c3c(O)cc(O)cc3O2)c(CC=C(C)C)c1O (stereo not given)	4	2	·	-1	·	8
Clc1ccc(-c2nnc3sc(-c4ccc(Br)o4)nn23)c(Cl)c1	0	5	1	-4	-13	-1
CCOC(=O)c1c(NC(=O)CSc2ncn[nH]2)sc(C(C)=O)c1C	1	-7	-7	-1	·	-1
c1ccc2nc(N3CCCC3)c(N3CCCC3)nc2c1	39*	44*	-1	3	4	22
Cc1ccc(C)c(S(=O)(=O)Nc2cc(SCC(=O)O)c(O)c3ccccc23)c1	24	36	34*	·	-6	14
O=C(Cn1nnc2ccccc21)OCC(=O)c1ccc(Cl)c(Cl)c1	10	2	-4	2	-14	0
CC1(C)Cc2c(sc3[nH]c(=S)n(Cc4ccco4)c(=O)c23)CO1	1	-6	-8	2	7	3
COc1ccc(NC(=O)CSc2ccc3c4c(cccc24)C(=O)c2ccccc2-3)cc1	15	-6	-36	-19	133*	-17
COc1ccc(C(NC(=O)c2cccnc2)c2cc(Cl)c3cccnc3c2O)cc1OC (stereo not given)	18	22	35*	-1	-4	0
Nc1cc2nsnc2cc1Br	42*	41*	5	-2	50	11
